Screens deposited in PubChem BioAssay by The Scripps Research Institute Molecular Screening Center.
Compounds with a hit are over-represented: about 2.6% of the library has one in this group of screens.
Fam108B inh = mouse Fam108B serine hydrolase inhibitors, primary screen, counter-screen for RBBP9 inhibitor project, biochemical, fluorescence polarization | recombinant Fam108B, FP-Rh probe fluorescence polarization | inhibition, % at 9.51 µM | hit rate 0.33% among 300,000 | AID 1947, 2009;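 active means inhibition above the screen mean inhibition plus 3 SD, computed separately per campaign, cut at about 18% in these data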;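 further: inhibitors lower polarization as less probe binds the enzyme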
TCR-CD3 inh = inhibitors of human TCR-CD3 interaction, primary screen, biochemical, fluorescence, TAMRA-labeled TCR probe; T-cell receptor (TCR); inhibition, % at 9.4 µM; hit rate 0.37% among 360,000; AID 651800, 2012; in the data active means inhibition above about 19%;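 further: recombinant mutant TCR 2C K166C tagged with TAMRA read by polarization; 0% = receptor in buffer alone and 100% = receptor with positive control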
SIAE primary = human SIAE inhibitors, primary screen, biochemical, fluorescence polarization, FP-Rh probe, 1536-well HTS | AID 1053197, 2014 | SIAE FP-Rh probe binding | inhibition, % at 9.66 µM | hit rate 0.69% among 370,000;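 active means inhibition above a cutoff: mean of compounds within the control limits plus 3 SD of those, cut at about 17% in these data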;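 further: 0% = plate median of compound wells and 100% = probe without SIAE protein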
PAD4 inh = human PAD4 inhibitors, primary screen, biochemical, fluorescence polarization, 1536-well format; inhibition, % at 6.36 µM; recombinant PAD4, RCA probe fluorescence polarization; hit rate 0.41% among 330,000; Protein-arginine deiminase type-4 (Homo sapiens), Q9UM07;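 active means percent inhibition above a cutoff equal to the mean of all tested compounds plus 3 SD, cut at about 15% in these data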;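 further: 0% = PAD4 with RCA probe and DMSO and 100% = probe without PAD4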
Target sequence (Q9UM07 whole entry, looked up): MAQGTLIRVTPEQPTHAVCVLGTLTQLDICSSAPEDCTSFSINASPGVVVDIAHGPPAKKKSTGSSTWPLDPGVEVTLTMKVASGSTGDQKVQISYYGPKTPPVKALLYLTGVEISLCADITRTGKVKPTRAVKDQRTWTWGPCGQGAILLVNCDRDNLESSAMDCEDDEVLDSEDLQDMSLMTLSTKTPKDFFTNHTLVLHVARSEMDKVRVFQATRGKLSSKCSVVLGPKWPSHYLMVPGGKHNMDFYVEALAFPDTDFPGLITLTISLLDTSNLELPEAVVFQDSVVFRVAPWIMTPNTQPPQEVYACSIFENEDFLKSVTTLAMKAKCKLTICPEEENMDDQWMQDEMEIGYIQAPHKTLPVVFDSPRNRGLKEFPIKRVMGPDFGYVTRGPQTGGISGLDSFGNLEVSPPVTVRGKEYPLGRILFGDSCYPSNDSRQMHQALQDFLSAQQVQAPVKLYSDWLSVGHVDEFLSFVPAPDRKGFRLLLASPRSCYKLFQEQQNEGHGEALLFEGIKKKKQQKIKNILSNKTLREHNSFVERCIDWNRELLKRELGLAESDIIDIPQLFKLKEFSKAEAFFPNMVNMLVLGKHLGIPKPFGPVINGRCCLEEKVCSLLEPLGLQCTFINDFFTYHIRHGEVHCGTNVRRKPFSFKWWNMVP
PME-1 primary = PME-1 inhibitors via competitive probe labeling, primary screen, biochemical, fluorescence polarization, FP-Rh probe, HTS | Protein phosphatase methylesterase 1 (Homo sapiens), Q9Y570 | recombinant PME-1 | inhibition, % at 5.9 µM | hit rate 0.53% among 320,000 | AID 2130, 2009;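 active means inhibition above the campaign mean of all compounds plus 3 SD, cut at about 26% in these data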;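 further: competitive labeling of PME-1 active site by serine hydrolase directed probe; 0% = PME-1 with DMSO and 100% = wells lacking PME-1 enzyme; inhibitors block probe labeling so polarization falls and inhibition rises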
PRMT1 inh = PRMT1 methyltransferase inhibitors, primary screen, biochemical, fluorescence polarization; Protein arginine N-methyltransferase 1 (Homo sapiens), Q99873; recombinant PRMT1, activity-based probe fluorescence polarization; inhibition, % at 2.79 µM; hit rate 1.3% among 370,000;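 active means inhibition above about 21% made by adding two undisclosed values, limit read from the data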
The depositor's hits bear a star; / = no result given.

SMILES | Fam108B inh | TCR-CD3 inh | SIAE primary | PAD4 inh | PME-1 primary | PRMT1 inh
Cc1ccccc1NC(=O)CSc1nnc(-c2ccco2)c(-c2ccco2)n1 | 7 | / | / | -8 | 6 | /
O=c1c2cccnc2[nH]c(=S)n1Cc1ccccc1 | -5 | -1 | -3 | -2 | 0 | 1
CC(=O)Nc1ccc(SCc2ncc(-c3ccccc3)o2)cc1 | 3 | 0 | 7 | -1 | 5 | 22*
CC1CN(C(=O)Nc2ccccc2)c2ccccc2-[n+]2ccsc21 (stereo not given) | 1 | 0 | -7 | -2 | -4 | 18
Cc1ccc(C2CC(=O)N3CN(c4ccc(Br)cc4)CSC3=C2C#N)o1 (stereo not given) | 5 | -1 | 5 | -11 | 5 | 82*
O=C(CSc1nnc(COc2ccccc2)n1-c1ccccc1)Nc1ccc2c(c1)OCO2 | / | / | 1 | / | / | 2
O=C1c2cccc3cccc(c23)C(=O)C1(O)O | 2 | -4 | 9 | 3 | 2 | 54*
C=CCn1c(O)c(CN2CCCCC2)c(C)c(C#N)c1=O | -5 | -16 | -18 | 2 | -8 | 22*
COc1ccc(NC(=O)n2nc(OC(=O)c3cccs3)cc2N)cc1 | 0 | -6 | -1 | -6 | -1 | 24*
c1nc2nc3c(c(N4CCCC4)n2n1)CCCC3 | / | / | -1 | / | / | -10
CC(C)=NNc1nc2sc3c(c2c(=O)[nH]1)CC(C)(C)OC3 | -4 | 9 | 0 | -4 | 36* | 3
COc1cccc(C2NC(CCSC)(C(=O)O)C3C(=O)N(C(C)C)C(=O)C23)c1O (stereo not given) | 0 | -1 | 21* | -3 | -2 | -2
Clc1ccc(/C=N/c2c(-c3ccco3)nc3ccccn23)cc1 | 8 | 4 | 12 | 6 | 0 | 14
CC1(C)Cc2c(c(-c3ccco3)nc3sc4c(NCC5CCCO5)ncnc4c23)CO1 (stereo not given) | -4 | 1 | 0 | 2 | -2 | 23*
O=C(c1nc2ccc(Cl)cn2c1CN1CCCC1)N1CCc2ccccc2C1 | -1 | 11 | 0 | 1 | -1 | 24*
NS(=O)(=O)c1ccc(N/C=C\C(=O)c2ccc(F)cc2)cc1 | -1 | 7 | -7 | -2 | 4 | 0
CCn1cc(/C=C/C(=O)Nc2ccn(Cc3c(F)c(F)cc(F)c3F)n2)cn1 | 5 | -2 | 5 | 0 | 10 | 22*
NS(=O)(=O)c1ccc(NCc2ccccc2OCc2ccccc2F)cc1 | -4 | 6 | 7 | -3 | 5 | -2
CCCC(=O)N1CCC[C@]2(CC[C@H](CCC(C)=O)O2)C1 | / | / | 2 | / | / | 4
CC1=CC2=C(OC1N(C)C)c1cccc3cccc(c13)C2=O (stereo not given) | 10 | / | / | 18* | 24 | /
Fc1ccc(CN2CCN(c3ncc(Cc4ccccc4)cn3)CC2)c(Cl)c1 | / | 8 | 0 | / | / | 1
Cn1nnnc1SCC(=O)NCc1ccccc1 | 3 | 1 | -1 | 2 | -3 | 3
Cc1ccc(-n2c(SCC(=O)c3ccc(F)cc3)nnc2-c2cnccn2)cc1 | / | / | -8 | / | / | -9
COc1ccc(CNC(=O)c2sc(=S)n(-c3ccccc3)c2N)cc1 | 0 | -8 | 2 | -6 | -5 | 21*
Cc1ccc(NC(=O)CCS(=O)(=O)c2ccccc2)cc1C | / | / | 7 | / | / | 5
SMILES | Fam108B inh | TCR-CD3 inh | SIAE primary | PAD4 inh | PME-1 primary | PRMT1 inh
COc1cc(OC)cc(C(=O)NCC(=O)NCC(c2ccco2)N2CCCCC2)c1 (stereo not given) | / | 0 | -2 | 1 | -6 | -4
Cc1cc(C)c2c(N)c(-c3nc4ccccc4[nH]3)sc2n1 | 8 | 3 | 8 | 2 | 29* | 1
COc1ccc(CN(CCN2CCOCC2)C(=O)c2cc(F)cc(F)c2)cc1OC | / | / | -4 | / | / | -2
Cc1ccc(NS(=O)(=O)c2cc(C(=O)Nc3cccc([N+](=O)[O-])c3)ccc2C)cc1 | -17 | 3 | -70 | -7 | -33 | 2
O=C(c1cc(F)ccc1F)N1CCCC(c2nc(-c3cccs3)no2)C1 (stereo not given) | / | / | -1 | / | / | 3
COC(=O)[C@]12C[C@H](CC(=O)NCC3CCCCC3)C(=O)N(Cc3cccc4ccccc34)C1=C[C@H](C(C)(C)C)O[C@@H]2C | / | / | 5 | / | / | 5
COc1ccc(N2Cc3ccc(C(=O)N/N=C\c4ccc(O)cc4O)cc3C2)cc1 | 50* | / | / | -8 | 48* | /
O=C(NNC(=O)c1ccc(Cl)c(Cl)c1)c1ccncc1 | 0 | 6 | 5 | 3 | -1 | 1
Cn1c(N/N=C/c2c[nH]c3ccccc23)nc2ccccc21 | 4 | 2 | 11 | -6 | 30* | -1
CCOC(=O)Cc1nc(N2CCN(C=O)CC2)c2c(C)c(C(=O)OCC)sc2n1 | / | / | 3 | / | / | -3
O=c1oc(-c2ccc(F)cc2)nc2ccsc12 | -3 | -9 | 6 | 1 | -9 | 2
CC(C)[C@H](NC(=O)[C@H](Cc1ccccc1)NC(=O)OC(C)(C)C)C(=O)N1CCC2CCN(S(=O)(=O)c3ccccc3)CC21 (stereo not given in full) | / | / | -3 | / | / | -1
CCCCN(C(=O)CSc1nnc(Nc2ccccc2)s1)c1c(N)n(CCC)c(=O)[nH]c1=O | -11 | 1 | 4 | 20* | -2 | -2
O=c1[nH]c2cc3c(cc2cc1C(c1nnnn1C1CCCCC1)N1CCSCC1)OCCO3 (stereo not given) | -8 | -1 | -8 | 0 | 4 | 22*
O=C(CN1CCC(NC(=O)Nc2ccc(Cl)cc2)CC1)Nc1ccc2c(c1)OCCO2 | / | / | -1 | / | / | 4
O=S1(=O)C=CCN1Cc1cn(Cc2ccc(F)cc2)nn1 | / | / | 7 | / | / | -8
c1ccc(OCCNc2ccn3nc(-c4ccco4)cc3n2)cc1 | / | -7 | -1 | / | / | 21*
O=C(C1CCCN(S(=O)(=O)c2cccc3ccccc23)C1)N1CCN(Cc2ccccc2)CC1 (stereo not given) | / | / | 0 | / | / | -3
C=CCOc1c(OC)cc(/C=N/Nc2cccc(C(=O)O)c2)c(Br)c1Br | 25* | 1 | 8 | -3 | 46* | 7
Nc1ccc2cc3ccc(N)cc3nc2c1 | / | / | 11 | / | / | 148*
O=C(/C=C/c1ccco1)NC(=S)Nc1ccc(C(=O)O)cc1 | 6 | 11 | 2 | 1 | -33 | 24*
O=C(NCc1ccc(F)c(F)c1)C1CCC(CNS(=O)(=O)c2cccc3cccnc23)CC1 (stereo not given) | / | / | 3 | / | / | 7
O=C(NC1CCCCCCC1)c1ccccc1O | -1 | -2 | 7 | 0 | -2 | -3
O=C(N/N=C/c1c(Cl)[nH]c2ccccc12)c1ccc2c(c1)OCCO2 | 5 | 15 | 6 | -3 | 29* | -3
